The entries come from a sample that favours hits as a whole.
DAT uptake mod: modulates human dopamine transporter uptake under cocaine | Q01959 | LLC-PK1 hDAT cells, [14C]-dopamine uptake with cocaine IC80; actives deviate in either direction | B-score at 10 µM | 1.3% of 110,000 active | AID 449768;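 active means Z score or B-score, a plate-position-corrected score, falls beyond the plate's 99.7% confidence bounds, in either direction; inactive means both scores lie inside the 99.7% bounds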
D1 mod: D1 dopamine receptor (human) allosteric modulation. P21728. HEK293 D1, CRE-luciferase, dopamine EC30 potentiation; actives deviate in either direction. B-score at 10 µM. 5.9% of 58,000 active;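 active means luminescence count or its row- and column-corrected plate score outside the 99.7% band of the plate's sample wells, on either side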
Target sequence (P21728 whole entry, looked up): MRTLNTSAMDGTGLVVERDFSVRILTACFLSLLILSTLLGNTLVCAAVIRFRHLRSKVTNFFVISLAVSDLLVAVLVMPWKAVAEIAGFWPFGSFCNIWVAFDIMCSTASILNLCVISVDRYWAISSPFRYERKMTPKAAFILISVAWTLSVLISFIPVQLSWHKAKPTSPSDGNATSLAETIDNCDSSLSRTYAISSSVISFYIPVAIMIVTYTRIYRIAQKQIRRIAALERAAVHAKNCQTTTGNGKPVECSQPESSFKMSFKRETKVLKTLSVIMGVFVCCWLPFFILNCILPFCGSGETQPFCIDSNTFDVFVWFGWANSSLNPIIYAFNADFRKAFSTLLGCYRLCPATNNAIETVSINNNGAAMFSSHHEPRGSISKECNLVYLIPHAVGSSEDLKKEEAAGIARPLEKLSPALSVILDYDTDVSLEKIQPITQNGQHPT
EphB4 ephrin blk: EphB4-ephrin-B2 interaction antagonism; EphB4 LBD / TNYL-RAW-Alexa532 peptide, fluorescence polarization; inhibition, % at 7 µM; 0.15% of 97,000 active;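 active means inhibition above the screen-wide mean inhibition plus 3 SD, cut at about 15% in these data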
Of the large screens only hits and unclear results are named; the others gave an inactive call.

O=c1cc(CSc2ccc(S(=O)(=O)N3CCCCC3)cn2)nc2sccn12	D1 mod -4.52
COc1ccc(OC)c(C2=NOC(C(=O)N3CCN(c4ccccc4)CC3)C2)c1 (centres undefined)	none (no result: D1 mod)
Nc1nc(SCC(=O)Nc2cc(-c3ccccc3)nn2-c2ccccc2)n[nH]1	DAT uptake mod 1.4 (no result: D1 mod)
CCc1cc(-c2n[nH]c(C)c2Oc2ccc(C(C)C)cc2)c(O)cc1O	none (no result: D1 mod)
Cc1ccc(CNC(=O)c2ccc([N+](=O)[O-])o2)cc1	none (no result: D1 mod)
Cc1ccc(N2C(=S)N=C(Nc3ccccc3C)C23CCOC(C)(C)C3)cc1 (centres undefined)	none (no result: D1 mod)
Cc1cc(C)n2nc(-c3sccc3-n3c(C)ccc3C)cc2n1	none (no result: D1 mod)
O=C(NCCN1CCOCC1)c1ccc2c(c1)N(Cc1ccccc1F)C(=O)CS2	none (no result: DAT uptake mod)
Cc1ccc(S(=O)(=O)N2CCC(=O)N(C(COCc3cccc(C(F)(F)F)c3)Cc3ccccc3)CC2)cc1 (centres undefined)	none (no result: D1 mod, EphB4 ephrin blk)
COc1ccc(-c2noc(Cc3ccc(Cl)cc3)n2)cc1OC	none (no result: D1 mod)
CCCCCCC(=O)NC(Nc1ccc(S(N)(=O)=O)cc1)C(Cl)(Cl)Cl (centres undefined)	none (no result: D1 mod)
COC(=O)c1ccc(CN2[C@H](C(=O)OC)C[C@@]3(O)[C@@H](O)[C@@H](O)[C@@H](O)C[C@@H]23)cc1	none (no result: D1 mod, EphB4 ephrin blk)
C=C(C)COc1ccc(-c2nc(N)ncc2-c2ccc(OC)cc2)c(O)c1	D1 mod 3.4
O=C(NCc1cccc(C(F)(F)F)c1)C1CC(c2c(Cl)cccc2Cl)=NO1 (centres undefined)	none (no result: D1 mod)
COc1cc(-c2c(C#N)c(N)nc(SCc3ccncc3)c2C#N)cc(OC)c1OC	none
C=C1[C@@H](OC(C)=O)CC[C@]2(C)[C@@H]1C[C@@H]1C[C@H](OC(C)=O)C(C)=C([C@@H](OC(C)=O)[C@@H]2OC(C)=O)C1(C)C	none (no result: D1 mod, EphB4 ephrin blk)
COc1ccc(N2C(C(C)=O)=NN(c3ccccc3)C2c2cccs2)cc1 (centres undefined)	DAT uptake mod 1.4 (no result: D1 mod)
O=C(Nc1ccc(N2CCOCC2)c(Cl)c1)c1ccc(Br)o1	D1 mod -5
CCc1nc(N2CCN(C(=O)c3ccco3)CC2)c2oc3ccccc3c2n1	DAT uptake mod 2.8
CN1C(C(=O)NCc2cccc(C(F)(F)F)c2)CC2Cn3c(nc4cc(Cl)c(Cl)cc43)C21 (centres undefined)	none (no result: D1 mod, EphB4 ephrin blk)
CN(c1ccccc1)S(=O)(=O)c1cc(C(=O)N2CCN(c3ccccn3)CC2)ccc1Cl	D1 mod -3.3
Cc1ccc(S(=O)(=O)N2CCOCC2)cc1C(=O)O	none (no result: EphB4 ephrin blk)
Cc1ccccc1NC(=O)c1ccc(CN2CCc3ccccc3C2)cc1	none (no result: D1 mod)
CCOc1ccccc1OCCOc1cccc(C(F)(F)F)c1	none (no result: D1 mod)
OC1CCN(c2c3c(nc4cc(-c5ccc(F)cc5)nn24)CCC3)CC1	none (no result: D1 mod)
CCOc1ccc(OCC)c(-c2c(=O)n(OCc3ccccc3Br)c3ccccc3[n+]2[O-])c1	none (no result: D1 mod)
O=C1NCCCC2c3cc(O)c4ccccc4c3OC12N1CCCCC1 (centres undefined)	DAT uptake mod -3.42
COc1ccc(-c2nc(-c3ccc(NC(=O)c4ccncc4)cc3)no2)cc1OC	D1 mod -6.7
COc1ccc(-c2nc(CCNC(=O)c3cccs3)cs2)cc1	none (no result: D1 mod)
COc1ccc(NC(=O)C2CCCCN2N)cc1OC (centres undefined)	none (no result: D1 mod)
Cc1csc(NC(C)c2nc3cc(Cl)c(Cl)cc3n2CCCO)n1 (centres undefined)	none (no result: D1 mod, EphB4 ephrin blk)
COc1ccccc1-c1nc(-c2ccc(C)nc2OC)no1	none
C/C=C\C(=O)Nc1cccc(C2=NOC3(C2)C[C@H](C(N)=O)N(C(=O)Cc2ccc([N+](=O)[O-])cc2)C3)c1 (some centres undefined)	none (no result: D1 mod, EphB4 ephrin blk)
CC(=O)c1sc(NC(=O)C2COc3ccccc3O2)nc1C (centres undefined)	D1 mod -8.5
c1ccc(CNn2c(N3CCOCC3)nc3ccccc32)cc1	D1 mod -3.3
CC1CCCN(c2c([N+](=O)[O-])c(=O)oc3ccccc23)C1 (centres undefined)	DAT uptake mod -2.72 (no result: D1 mod)
Cc1cc(C(=O)CN2C(=O)NC3(CCCCC3)C2=O)c(C)n1Cc1ccc2c(c1)OCO2	none (no result: D1 mod)
C=CCNc1ncnc2c1cnn2-c1ccc(C)cc1C	none (no result: EphB4 ephrin blk)
CCOC(=O)N1CCC(Nc2ncnc3c2cnn3-c2ccc(C)cc2C)CC1	D1 mod -3.7
O=C(CSc1nnc(-c2ccccn2)n1Cc1ccccc1)NC1CCCC1	EphB4 ephrin blk 15.8
CCCNC(=O)CN1C(=O)NC2(CCCc3cc(OC)ccc32)C1=O (centres undefined)	none (no result: D1 mod)
O=C(Nc1ccc(N2CCCC2)c(Cl)c1)c1ccco1	D1 mod -4 (no result: EphB4 ephrin blk)

Assay outcomes as filed in PubChem.
